From ChEMBL document CHEMBL3988442, “University of Dundee, Small-Polar-MMV Screening Library” (2021)
For some assays here: Entries with a potency or affinity are not part of this list.

Key:
Parameters in all cases: scale not given: direction of the effect not stated beside the values
[1] = target: Protein translocase subunit SecA (Escherichia coli (strain K12)) (UniProt P10408); assay: Assay to Identify E. coli SecA ATPase Inhibitors; format: functional; details: 30 µM
[2] = target: T1, Ubiquitin-activating enzyme e1, putative (Leishmania donovani (strain BPK282A1)) (UniProt E9BSI1); assay: Leishmania donovani Ubiquitin Activating Enzyme (LdE1); format: functional; details: 30 µM
T1 sequence (whole entry): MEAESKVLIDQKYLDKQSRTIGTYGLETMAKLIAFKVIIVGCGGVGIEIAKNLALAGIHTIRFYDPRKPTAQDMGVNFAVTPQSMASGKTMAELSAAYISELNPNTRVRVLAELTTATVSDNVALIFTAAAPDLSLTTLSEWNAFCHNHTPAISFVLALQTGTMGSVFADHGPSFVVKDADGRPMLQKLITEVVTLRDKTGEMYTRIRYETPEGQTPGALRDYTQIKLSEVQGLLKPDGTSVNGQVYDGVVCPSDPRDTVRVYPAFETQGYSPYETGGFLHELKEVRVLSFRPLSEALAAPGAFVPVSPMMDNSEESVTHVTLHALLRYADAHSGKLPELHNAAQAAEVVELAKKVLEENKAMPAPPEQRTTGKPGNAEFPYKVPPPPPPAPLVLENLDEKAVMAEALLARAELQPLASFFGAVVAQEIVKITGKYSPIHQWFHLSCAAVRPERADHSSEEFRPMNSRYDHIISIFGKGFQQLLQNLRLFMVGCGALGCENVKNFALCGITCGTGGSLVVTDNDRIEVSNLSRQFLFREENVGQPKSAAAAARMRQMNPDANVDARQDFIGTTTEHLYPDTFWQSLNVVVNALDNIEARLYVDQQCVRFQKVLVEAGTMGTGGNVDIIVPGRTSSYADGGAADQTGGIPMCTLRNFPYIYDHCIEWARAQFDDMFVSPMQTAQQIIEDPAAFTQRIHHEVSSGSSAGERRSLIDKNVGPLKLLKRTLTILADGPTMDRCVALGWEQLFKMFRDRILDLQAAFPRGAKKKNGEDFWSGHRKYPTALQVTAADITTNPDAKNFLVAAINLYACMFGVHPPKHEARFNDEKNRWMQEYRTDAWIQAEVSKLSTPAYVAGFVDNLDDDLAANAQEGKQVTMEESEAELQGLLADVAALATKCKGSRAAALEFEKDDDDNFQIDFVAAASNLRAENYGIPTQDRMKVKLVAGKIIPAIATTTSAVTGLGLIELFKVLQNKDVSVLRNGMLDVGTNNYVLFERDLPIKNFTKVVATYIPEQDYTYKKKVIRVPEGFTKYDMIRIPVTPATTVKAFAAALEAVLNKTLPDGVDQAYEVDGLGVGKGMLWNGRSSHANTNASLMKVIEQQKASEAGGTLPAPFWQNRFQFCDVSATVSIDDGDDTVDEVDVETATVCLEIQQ

[3] = target: AMP-activated protein kinase, AMPK (Homo sapiens) (UniProt P54646+O43741+P54619+Q9UGJ0+Q9Y478+Q13131+Q9UGI9); assay: AMP-dependent Kinase enzyme assay. An in vitro enzyme assay that detects ADP turnover that is directly proportional to AMPK activity. This uses naive AMPK that is activated during the assay with MK-8722; format: functional; details: 30 µM
[4] = target: Sialic acid-binding Ig-like lectin 9 (Homo sapiens) (UniProt Q9Y336); assay: Hs-Siglec9 ALPHAscreen SOP 20170721; details: 10 µM
Trypanosoma cruzi = assay: Trypanosoma cruzi phosphomannomutase and mannose-1-phosphate guanylyltransferase assay; format: functional; details: 10 µM
[5] = target: T2, Arginase-2, mitochondrial (Homo sapiens) (UniProt P78540); assay: in vitro enzyme assay to detect the production of urea directly proportional to the activity of Arginase II; format: functional; details: 33.3 µM; further: in the data most compounds retested in dose-response had high values
T2 sequence (whole entry): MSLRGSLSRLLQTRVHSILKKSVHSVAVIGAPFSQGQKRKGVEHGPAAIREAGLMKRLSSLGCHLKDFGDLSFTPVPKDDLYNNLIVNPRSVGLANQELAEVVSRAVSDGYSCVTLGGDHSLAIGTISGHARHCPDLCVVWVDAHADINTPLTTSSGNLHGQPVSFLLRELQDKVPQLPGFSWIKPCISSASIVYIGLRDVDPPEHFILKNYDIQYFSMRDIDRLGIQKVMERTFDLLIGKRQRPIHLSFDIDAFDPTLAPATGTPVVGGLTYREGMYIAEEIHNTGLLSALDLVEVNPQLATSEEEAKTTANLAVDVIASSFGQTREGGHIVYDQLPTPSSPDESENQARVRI

[6] = target: T3, Proteasome subunit beta (Trypanosoma cruzi) (UniProt O96673); assay: Trypanosoma cruzi proteasome chymotrypsin-like activity (TcProtChymo) assay.; further: in the data most compounds retested in dose-response had high values; format: functional; details: 9.37 µM
T3 sequence (whole entry): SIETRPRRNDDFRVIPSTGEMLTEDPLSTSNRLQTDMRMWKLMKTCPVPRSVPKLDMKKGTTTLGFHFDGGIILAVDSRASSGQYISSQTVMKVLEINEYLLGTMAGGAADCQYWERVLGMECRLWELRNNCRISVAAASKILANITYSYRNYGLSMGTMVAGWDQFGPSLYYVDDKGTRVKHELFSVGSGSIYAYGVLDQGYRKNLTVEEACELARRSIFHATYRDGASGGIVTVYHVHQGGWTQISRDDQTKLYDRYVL

Homo sapiens = organism: Homo sapiens; assay: To identify inhibition of the IFN signalling (Jak-Stat) pathway via expression of an eGFP reporter gene under the control of an IFN-stimulated response element (ISRE) containing MxA promoter.; format: functional; details: 30 µM
[7] = target: T4, Tyrosyl-tRNA synthetase, putative (Trypanosoma cruzi (strain CL Brener)) (UniProt Q4DSP6); assay: Trypanosoma cruzi tyrosyl tRNA synthetase (TcYRS) _High Tyrosine SOP; format: functional; details: 30 µM; further: in the data most compounds retested in dose-response had high values
T4 sequence (whole entry): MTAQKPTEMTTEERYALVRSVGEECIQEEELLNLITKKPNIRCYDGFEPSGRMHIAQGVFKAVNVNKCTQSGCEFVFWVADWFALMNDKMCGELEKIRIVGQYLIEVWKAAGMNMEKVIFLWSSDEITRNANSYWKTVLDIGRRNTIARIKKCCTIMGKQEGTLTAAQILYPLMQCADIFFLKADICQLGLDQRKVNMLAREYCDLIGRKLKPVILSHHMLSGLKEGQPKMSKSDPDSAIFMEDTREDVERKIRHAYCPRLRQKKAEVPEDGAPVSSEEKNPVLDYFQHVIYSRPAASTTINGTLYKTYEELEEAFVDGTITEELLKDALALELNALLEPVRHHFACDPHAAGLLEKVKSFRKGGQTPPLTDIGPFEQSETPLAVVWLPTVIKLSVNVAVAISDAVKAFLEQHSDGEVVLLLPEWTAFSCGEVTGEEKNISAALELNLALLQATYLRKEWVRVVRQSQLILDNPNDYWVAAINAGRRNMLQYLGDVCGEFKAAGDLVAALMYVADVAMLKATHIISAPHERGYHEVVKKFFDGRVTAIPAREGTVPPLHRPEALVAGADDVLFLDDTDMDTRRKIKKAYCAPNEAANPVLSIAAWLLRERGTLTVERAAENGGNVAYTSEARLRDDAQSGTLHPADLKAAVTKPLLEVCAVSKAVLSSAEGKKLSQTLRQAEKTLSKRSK

[8] = target: T4, Tyrosyl-tRNA synthetase, putative (Trypanosoma cruzi (strain CL Brener)); assay: Trypanosoma cruzi tyrosyl tRNA synthetase (TcYRS) SOP; format: functional; details: 30 µM
[9] = target: Chromo domain-containing protein 1 (Saccharomyces cerevisiae (strain ATCC 204508 / S288c) (Baker's yeast)) (UniProt P32657); assay: ScCHD-1 Enzyme Inhibition Assay; format: functional; details: 30 µM; further: in the data most compounds retested in dose-response had high values
Chromo domain-containing protein 1 (Saccharomyces cerevisiae (strain ATCC 204508 / S288c) (Baker's yeast)), sequence (P32657 whole entry, the tested form may be a part): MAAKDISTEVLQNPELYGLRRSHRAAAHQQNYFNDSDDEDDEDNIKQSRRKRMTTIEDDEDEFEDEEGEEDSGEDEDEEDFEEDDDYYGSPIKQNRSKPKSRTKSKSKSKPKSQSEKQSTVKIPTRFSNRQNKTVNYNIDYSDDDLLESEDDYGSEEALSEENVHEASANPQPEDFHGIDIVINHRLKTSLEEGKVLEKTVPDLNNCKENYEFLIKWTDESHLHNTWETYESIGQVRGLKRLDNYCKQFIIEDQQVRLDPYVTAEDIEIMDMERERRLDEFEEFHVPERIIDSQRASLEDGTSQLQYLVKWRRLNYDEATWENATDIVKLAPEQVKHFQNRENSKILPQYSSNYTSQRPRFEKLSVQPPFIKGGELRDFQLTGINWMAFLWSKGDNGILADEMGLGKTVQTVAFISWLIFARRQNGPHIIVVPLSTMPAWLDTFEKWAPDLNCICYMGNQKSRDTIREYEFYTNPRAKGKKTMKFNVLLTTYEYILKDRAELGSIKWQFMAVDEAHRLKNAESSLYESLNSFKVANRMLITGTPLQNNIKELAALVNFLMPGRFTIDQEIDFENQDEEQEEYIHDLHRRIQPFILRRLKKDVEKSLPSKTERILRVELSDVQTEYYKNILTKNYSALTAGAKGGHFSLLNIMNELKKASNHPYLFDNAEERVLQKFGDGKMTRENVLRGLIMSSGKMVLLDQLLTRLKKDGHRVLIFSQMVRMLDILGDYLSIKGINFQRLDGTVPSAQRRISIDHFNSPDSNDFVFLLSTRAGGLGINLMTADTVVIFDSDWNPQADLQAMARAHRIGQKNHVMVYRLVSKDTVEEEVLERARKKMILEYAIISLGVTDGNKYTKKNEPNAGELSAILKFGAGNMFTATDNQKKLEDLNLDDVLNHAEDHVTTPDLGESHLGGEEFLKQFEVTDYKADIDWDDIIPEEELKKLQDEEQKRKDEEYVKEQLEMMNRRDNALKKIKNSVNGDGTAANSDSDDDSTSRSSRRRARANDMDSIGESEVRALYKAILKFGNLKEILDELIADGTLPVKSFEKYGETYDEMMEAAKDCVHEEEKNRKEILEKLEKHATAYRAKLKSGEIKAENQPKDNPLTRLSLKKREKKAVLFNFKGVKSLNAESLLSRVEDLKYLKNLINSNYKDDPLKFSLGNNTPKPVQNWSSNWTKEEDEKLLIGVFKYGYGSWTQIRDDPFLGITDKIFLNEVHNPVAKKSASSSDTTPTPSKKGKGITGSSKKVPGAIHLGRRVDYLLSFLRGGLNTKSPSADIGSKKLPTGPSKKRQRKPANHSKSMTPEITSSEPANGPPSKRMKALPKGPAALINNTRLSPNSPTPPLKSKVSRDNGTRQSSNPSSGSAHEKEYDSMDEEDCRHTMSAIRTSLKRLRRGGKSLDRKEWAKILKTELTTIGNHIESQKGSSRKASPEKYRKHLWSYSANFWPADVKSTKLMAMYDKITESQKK

Protein translocase subunit SecA (Escherichia coli (strain K12)), sequence (P10408 whole entry): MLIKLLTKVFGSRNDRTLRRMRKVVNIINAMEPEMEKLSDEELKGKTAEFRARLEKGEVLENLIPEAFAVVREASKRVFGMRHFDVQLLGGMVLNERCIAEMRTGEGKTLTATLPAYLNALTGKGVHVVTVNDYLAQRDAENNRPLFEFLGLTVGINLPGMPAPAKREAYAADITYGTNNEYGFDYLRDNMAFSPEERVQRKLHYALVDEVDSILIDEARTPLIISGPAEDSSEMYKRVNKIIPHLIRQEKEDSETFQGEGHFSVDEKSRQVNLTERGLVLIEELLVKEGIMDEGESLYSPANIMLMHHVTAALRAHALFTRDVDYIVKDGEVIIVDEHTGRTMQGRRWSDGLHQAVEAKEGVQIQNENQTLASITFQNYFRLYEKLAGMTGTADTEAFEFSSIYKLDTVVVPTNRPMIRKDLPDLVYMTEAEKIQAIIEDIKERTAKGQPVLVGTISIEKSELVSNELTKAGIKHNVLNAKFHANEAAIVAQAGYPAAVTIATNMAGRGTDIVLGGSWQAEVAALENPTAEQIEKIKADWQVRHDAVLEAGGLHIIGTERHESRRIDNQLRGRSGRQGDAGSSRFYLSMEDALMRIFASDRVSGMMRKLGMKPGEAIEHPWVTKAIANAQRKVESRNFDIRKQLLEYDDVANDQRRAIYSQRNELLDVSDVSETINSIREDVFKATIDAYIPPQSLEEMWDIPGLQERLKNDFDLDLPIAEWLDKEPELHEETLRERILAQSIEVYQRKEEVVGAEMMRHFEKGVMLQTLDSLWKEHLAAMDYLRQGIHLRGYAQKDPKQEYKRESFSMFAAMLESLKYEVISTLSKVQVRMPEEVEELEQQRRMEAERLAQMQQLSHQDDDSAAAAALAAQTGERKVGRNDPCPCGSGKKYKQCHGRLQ
Sialic acid-binding Ig-like lectin 9 (Homo sapiens), sequence (Q9Y336 whole entry): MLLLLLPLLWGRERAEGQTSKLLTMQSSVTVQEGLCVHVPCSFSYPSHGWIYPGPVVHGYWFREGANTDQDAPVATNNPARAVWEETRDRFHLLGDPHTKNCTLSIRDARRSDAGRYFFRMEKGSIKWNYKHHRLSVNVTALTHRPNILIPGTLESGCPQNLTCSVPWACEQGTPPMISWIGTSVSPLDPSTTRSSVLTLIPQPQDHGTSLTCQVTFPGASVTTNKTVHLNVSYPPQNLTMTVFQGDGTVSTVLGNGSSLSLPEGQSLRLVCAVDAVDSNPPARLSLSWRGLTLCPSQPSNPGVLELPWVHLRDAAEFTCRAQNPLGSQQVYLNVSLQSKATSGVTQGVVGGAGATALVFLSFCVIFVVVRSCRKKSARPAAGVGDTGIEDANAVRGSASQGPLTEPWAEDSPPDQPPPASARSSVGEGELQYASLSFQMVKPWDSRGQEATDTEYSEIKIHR

Row | Structure (SMILES) | Percent Effect [1] | Percent Effect [2] | Percent Effect [3] | Percent Effect [4] | Percent Effect (Trypanosoma cruzi) | Percent Effect [5] | Percent Effect [6] | Percent Effect (Homo sapiens) | Percent Effect [7] | Percent Effect [8] | Percent Effect [9]
1 | Cc1cnn(CC(C)NCc2nc(-c3cccnc3)no2)c1 (stereo unspecified) | -6.08% | -1.39% | -14% | 7.77% | -4.76% | -1.32% | 13% | -8.09% | 7.37% | 5.13% | -1.42%
2 | Cc1cccc(-c2[nH]ncc2CNCC2CCN(CC(C)O)CC2)c1 (stereo unspecified) | -3.75% | 8.11% | -18.5% | 11.6% | 1.42% | 0.401% | 3.96% | 3.31% | 5.42% | 18.5% | -8.81%
3 | CNC(=O)c1cccc(CNC(=O)C2CC(=O)N(CCN(C)C)C2)c1 (stereo unspecified) | -5.39% | 5.33% | 4.48% | 0.817% | -2.63% | -1.04% | 12.2% | 14.1% | 3.83% | 6.17% | -3.88%
4 | O=C(c1ccco1)N1CCOCC2(C1)CN(c1ccccc1)C(=O)CO2 (stereo unspecified) | -3.5% | 2.67% | 5.75% | 17.4% | -3.86% | -27.8% | -1.54% | 5.08% | 2.08% | -2.5% | -5.45%
5 | Cc1noc(C)c1-c1cncc(C2CCCN2Cc2cncnc2)n1 (stereo unspecified) | -2.17% | 2.67% | 6.8% | -2.83% | -3.54% | 1.63% | 5.55% | 18.2% | 4.25% | 8.97% | -6.34%
6 | Cc1cccc(CNCc2c(C(C)C)nn(C)c2N2CCOCC2)n1 | -1.17% | 5.48% | -18.3% | -6.47% | -1.57% | -8.64% | 5.68% | -8.24% | 2.15% | 5% | -2.13%
7 | Cn1ccc(C(=O)N2CCC(Cc3cccc4cccnc34)C2)n1 (stereo unspecified) | -2.61% | 9.46% | 13.5% | 3.85% | -5.73% | -2.09% | 4.68% | 16.3% | 5.38% | 6.49% | 0.402%
8 | CC(C)c1nc(CCNC(=O)NCc2ccnc(N(C)C)c2)cs1 | -3.48% | 6.33% | 8.79% | 4.61% | -0.103% | 5.81% | 9.43% | 12.5% | 1.04% | 5.06% | -13%
9 | Cc1cnn(C2CN(CC(O)c3ccc4c(c3)OCCO4)C2)c1 (stereo unspecified) | -0.511% | -24% | -2.25% | -4.57% | -0.292% | 0% | 7.5% | 10.6% | 13.7% | 13.6% | -6.83%
10 | O=S(=O)(NCC1CCOc2ccccc2C1)N1CCOCC1 (stereo unspecified) | -5.96% | 15.6% | 1.72% | 13.8% | 3.83% | -1.38% | 11.8% | 6.21% | 3.23% | 13.6% | 1.35%
11 | COc1cccc(N2CCN(CC(O)c3cc(C)sc3C)CC2)c1 (stereo unspecified) | -4.6% | 20.3% | 6.95% | -1.22% | 2.77% | -2.55% | 5.62% | 19.5% | 15.1% | 22.1% | -16.3%
12 | Cc1cccnc1NC(=O)CC1(Cn2cnnn2)CCCCC1 | -5.51% | 21.1% | -0.535% | 3.53% | 1.66% | 1.18% | 9.11% | -4.12% | 3.19% | 13% | -13.8%
13 | Cc1cc(N2CCCC2c2cnccn2)ncn1 (stereo unspecified) | -2.62% | 6.76% | 8.11% | 0.00484% | -2.37% | 0.696% | 7.02% | 5.1% | 8.6% | 14.3% | -2.99%
14 | COc1ccc(OC)c(CN2CCCCCC2c2cccs2)c1 (stereo unspecified) | -4.16% | -7.79% | -2.05% | -14.1% | 7.59% | 3.23% | 9.05% | 8.15% | -5.29% | -32% | -9.84%
15 | CCc1cnc(CN2CCCC2c2noc(C3CC3)n2)o1 (stereo unspecified) | -2.28% | 10.8% | -15.2% | -4.49% | 5.94% | -18.4% | 23.6% | 25.5% | 9.36% | 18.5% | -9.7%
16 | CN(CC1COc2ccccc2O1)C(=O)NCCCn1ccnc1 (stereo unspecified) | -1.25% | 0% | 12.1% | -8.39% | -4.7% | -3.06% | -0.835% | 27.3% | -3.43% | -7.32% | 7.75%
